According to PubChem BioAssay AID1159580 (chemical genetic matrix, 2015):
Out of some 5,500 compounds screened, about 2,000 (36%) were called active. Roughly 18% stayed inconclusive and do not appear here. Cut-off read from the data, not from the text of the source: active = normalized growth mostly below about 0.91 (no sharp cut-off); inconclusive = no clear call, values can overlap the other calls; inactive = mostly above about 0.92. Some of the results follow.

Assay: chemical genetic growth profiling, strain panel (AID 1159580);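 note: tested at 20 µM; growth read once vehicle control cultures reached saturation at 30 °C; 1 = growth at the plate median or of vehicle wells; lower values mean less growth of the strain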
Details: S. cerevisiae deletion strains, growth OD
[1] = locus YHR030C, strain SLT2, hits give low values
[2] = locus YJL095W, strain BCK1, hits give low values
[3] = locus YBR021W, strain FUR4, hits give low values
[4] = locus YBR229C, strain ROT2, hits give low values
[5] = locus YCL029C, strain bik1, hits give low values
[6] = locus YDL035C, strain GPR1, hits give low values
[7] = locus YDL074C, strain BRE1, hits give low values
[8] = locus YDL101C, strain DUN1, hits give low values
[9] = locus YDL185W, strain tfp1, hits give low values
[10] = locus YDL192W, strain arf1, hits give low values
[11] = locus YDR101C, strain arx1, hits give low values
[12] = locus YDR162C, strain NBP2, hits give low values
[13] = locus YDR318W, strain mcm21, hits give low values
[14] = locus YDR388W, hits give low values
[15] = locus YDR502C, strain sam2, hits give low values
[16] = locus YER110C, hits give low values
[17] = locus YER155C, strain BEM2, hits give low values
[18] = locus YER167W, strain BCK2, hits give low values
[19] = locus YGL078C, strain dbp3, hits give low values
[20] = locus YGL086W, strain mad1, hits give low values
[21] = locus YGL248W, strain PDE1, hits give low values
[22] = locus YGR078C, strain PAC10, hits give low values
[23] = locus YGR135W, strain pre9, hits give low values
[24] = locus YGR252W, strain gcn5, hits give low values
[25] = locus YHR079C, strain IRE1 (second series), hits give low values
[26] = locus YHR094C, strain hxt1, hits give low values
[27] = locus YHR129C, strain ARP1, hits give low values
[28] = locus YHR200W, strain rpn10, hits give low values
[29] = locus YIL066C, strain RNR3, hits give low values
[30] = locus YIL073C, strain SPO22, hits give low values
[31] = locus YIL125W, strain kgd1, hits give low values
[32] = locus YIR030C, strain dcg1, hits give low values
[33] = locus YJL134W, strain LCB3, hits give low values
[34] = locus YJL168C, strain set2, hits give low values
[35] = locus YJL187C, strain SWE1 (second series), hits give low values
[36] = locus YKL009W, strain mrt4, hits give low values
[37] = locus YKL068W, hits give low values
[38] = locus YKL085W, strain MDH1 (second series), hits give low values
[39] = locus YKL085W, strain MDH1, hits give low values
[40] = locus YKR001C, strain vps1, hits give low values
[41] = locus YLR039C, strain RIC1, hits give low values
[42] = locus YLR058C, strain SHM2, hits give low values
[43] = locus YLR102C, strain apc9, hits give low values
[44] = locus YLR268W, strain sec22, hits give low values
[45] = locus YLR371W, strain rom2, hits give low values
[46] = locus YLR418C, strain cdc73, hits give low values
[47] = locus YML016C, strain PPZ1, hits give low values
[48] = locus YML032C, strain rad52, hits give low values
[49] = locus YML124C, strain tub3, hits give low values
[50] = locus YMR078C, strain ctf18, hits give low values
[51] = locus YMR223W, strain ubp8, hits give low values
[52] = locus YMR307W, strain GAS1, hits give low values
[53] = locus YNL067W, strain RPL9B, hits give low values
[54] = locus YNL153C, strain GIM3, hits give low values
[55] = locus YNL233W, strain BNI4, hits give low values
[56] = locus YNL250W, strain rad50, hits give low values
[57] = locus YNL271C, strain bni1, hits give low values
[58] = locus YNL298W, strain CLA4, hits give low values
[59] = locus YNL307C, strain MCK1, hits give low values
[60] = locus YNL322C, strain KRE1, hits give low values
[61] = locus YNR052C, strain pop2, hits give low values
[62] = locus YOL147C, strain pex11, hits give low values
[63] = locus YOR061W, strain CKA2, hits give low values
[64] = locus YOR069W, strain VPS5, hits give low values
[65] = locus YOR136W, strain idh2, hits give low values
[66] = locus YOR144C, strain elg1, hits give low values
[67] = locus YOR184W, strain ser1, hits give low values
[68] = locus YOR316C, strain cot1, hits give low values
[69] = locus YPR119W, strain clb2, hits give low values
[70] = locus YPR141C, strain kar3, hits give low values
[71] = locus YPR163C, strain tif3, hits give low values
[72] = locus YPR167C, strain met16, hits give low values
[73] = strain wtn01, hits give low values

Measured: normalized growth

CS(=O)(=O)c1ccc([C@@H](O)[C@H](CF)NC(=O)C(Cl)Cl)cc1
inactive: [1] 1.03 | locus YHR079C, strain IRE1, hits give low values 0.953 | [2] 0.973 | locus YJR066W, strain TOR1, hits give low values 0.956 | locus YLR113W, strain HOG1, hits give low values 0.935 | locus YNL183C, strain NPR1, hits give low values 0.909 | locus YOR231W, strain MKK1, hits give low values 0.969 | locus YPL256C, strain CLN2, hits give low values 0.943

Cc1cc(=O)c2c(O)c3c(cc2o1)OCC(C)CC3 (stereo not given)
inactive: [3] 0.993 | [4] 0.981 | [5] 0.912 | [6] 0.954 | [7] 0.818 | [8] 0.898 | [9] 0.915 | [12] 0.885 | [18] 0.961 | [19] 0.936 | [26] 0.926 | [27] 0.926 | [29] 0.941 | [30] 0.796 | [2] 0.815 | [33] 0.969 | [35] 0.908 | locus YJR043C, strain POL32, hits give low values 0.966 | [36] 0.897 | [38] 0.942 | [39] 0.942 | [42] 0.926 | [43] 0.928 | [44] 0.914 | [47] 0.976 | [53] 0.919 | [56] 0.902 | [57] 0.922 | [58] 0.929 | [61] 0.932 | locus YOL012C, strain htz1 1.02 | [63] 0.98 | [64] 0.96 | [70] 0.918
active: [10] 0.848 | [11] 0.896 | [13] 0.858 | [14] 0.909 | [15] 0.858 | [16] 0.893 | [17] 0.849 | [20] 0.846 | [21] 0.881 | [22] 0.8 | [23] 0.806 | [24] 0.689 | [25] 0.925 | [28] 0.868 | [31] 0.924 | [32] 0.912 | [34] 0.914 | [37] 0.921 | [40] 0.797 | [41] 0.673 | [45] 0.821 | [46] 0.591 | [48] 0.881 | [49] 0.91 | [50] 0.899 | [51] 0.879 | [52] 0.588 | [54] 0.704 | [55] 0.826 | [59] 0.719 | [60] 0.923 | [62] 0.887 | [65] 0.915 | [66] 0.91 | [67] 0.725 | [68] 0.918 | [69] 0.914 | [71] 0.855 | [72] 0.868 | [73] 0.897

Cc1cc(=O)c2c(O)c3c(cc2o1)OC(C)(C)CC3
inactive: locus YAL013W, strain DEP1, hits give low values 1.01 | [3] 1.07 | [4] 1 | [5] 0.967 | [6] 1.02 | [7] 1.03 | [8] 0.989 | locus YDL134C, strain PPH21, hits give low values 0.981 | [9] 0.938 | [10] 0.965 | [11] 0.975 | [12] 1.01 | [13] 0.954 | [14] 0.966 | [15] 0.971 | locus YEL061C, strain CIN8, hits give low values 1 | [16] 0.967 | [17] 0.995 | [18] 0.998 | [19] 0.951 | [20] 0.983 | [21] 1 | [22] 0.998 | [23] 0.923 | [24] 0.931 | [1] 0.992 | [25] 0.962 | [26] 0.975 | [27] 0.993 | [28] 0.968 | [29] 1.01 | [30] 0.899 | [31] 0.978 | [32] 0.949 | [2] 0.972 | [33] 1 | [34] 0.969 | [35] 0.973 | [36] 0.992 | [37] 0.976 | [38] 1 | [39] 1 | locus YKL190W, strain CNB1, hits give low values 1 | [40] 0.96 | [41] 1.01 | [42] 0.994 | [43] 0.975 | [44] 0.989 | locus YLR330W, strain CHS5, hits give low values 0.988 | locus YLR342W, strain FKS1 (second series), hits give low values 1.08 | [45] 0.95 | [46] 0.972 | [47] 1.01 | [48] 0.963 | [49] 0.971 | [50] 0.951 | [51] 0.959 | locus YMR263W, strain SAP30, hits give low values 0.973 | [52] 1.21 | [53] 0.97 | locus YNL128W, strain TEP1, hits give low values 1 | [54] 0.973 | [55] 1.02 | [56] 0.967 | [57] 0.965 | [58] 0.961 | [59] 0.982 | [60] 0.995 | [61] 0.949 | locus YOL012C, strain htz1 0.959 | [62] 0.967 | [63] 1 | [64] 0.997 | [65] 0.997 | [66] 0.973 | [67] 1 | [68] 0.964 | locus YPL055C, strain LGE1, hits give low values 1.05 | [69] 0.956 | [70] 0.946 | [71] 0.98 | [72] 0.949 | [73] 1
